# Laboratory results: PubChem BioAssay (NCI)
# Compounds without any hit were thinned out: in the full panel of roughly 83,000, 20% have a hit.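 Single-concentration screen, 48 h exposure, 96-well plates. Endpoint: percent growth. Below 10 = active.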 A number with no mark means an inactive call. Activity calls are given as the source filed them.
# System: HL-60(TB) leukemia
# Assay: NCI-60 one-dose screen, 48 h (100 = growth as untreated, 0 = no growth, -100 = all killed)
# Conditions: 10 µM unless noted
row,SMILES,growth
1,CCCCCCCn1cc2c(N[C@H](C)c3ccccc3)ncnc2n1,117%
2,O=C(Nc1cccc(Cl)c1)Nc1nc2ccc([N+](=O)[O-])cc2o1,0.103% (active)
3,C/C(=C(/C)C1CC1CCNC1CCC(NC(=O)OC(C)(C)C)CC1)c1ccccc1 (stereo not drawn),56.6%
